TSG101-PTAP inh – blocks PTAP/TSG101 interaction to inhibit HIV-1 budding | Q99816 | Potency, µM (titrated, usually from 115 µM), for inactives: top-dose activity change, negative = inhibition, actives largely listed as inhibitors | AID 493005 | Fluorescence polarization, FITC-PTAP peptide / Tsg101 binding | 340,000 tested, under 10 active; active = well fitted inhibition curve with a large enough effect in the main read-out, with a control signal flat, not every such curve was filed as active; inconclusive = small, poorly fitted or top-dose-only effect, or effect the other way, or a change in a side signal; inactive = no such curve, though single readings can be large or run the other way; also: potency is read from the fitted curve at half-maximal effect; % of control where 0% means no effect
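Steps: Tsg101 binding domain dispensed (10 uM final), compounds pinned in DMSO, FITC-labeled PTAP-motif peptide added (50 nM final); after 20 min binding at room temperature, polarization measured.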
TRPML1 inh – inhibitors of human TRPML1 channel. AID 624415. Q9GZU1. 390,000 compounds, 0.02% hits. activity change, negative = inhibition, % (no concentration beside the values). TRPML1-inducible cells, Ca2+ dye fluorescence, FDSS; active compounds read low; inhibition of EC80 agonist-evoked calcium signal; in the data active = activity change below about -50%; inconclusive = between about -30% and that limit;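 also: stimulus is agonist 54-4 at its EC80 concentration; % is scaled to controls: 0 for no effect and ±100 for the full control effect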
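TRPML1-DL cells, Tet-induced overnight (~16 h, 37 °C) at 1,500 cells/well, were loaded with Ca8 no-wash dye plus quencher for 45-90 min at room temperature. Compounds were pinned during FDSS kinetic reading; agonist 54-4 at EC80 (4 uM final) then added.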
IL-2 act – IL-2 activation; IL-2 activation reporter assay, cell-based qHTS; stimulated with anti-CD3/CD4/CD28 beads; in transgenic mouse T cells; activation, % (series mostly up to about 46 µM); 360,000 compounds, 0.065% hits; AID 652025; in the data active = activation above about 50%; inconclusive = mostly about 30% to 49%; also: 0% is about no effect
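Unstimulated transgenic mouse T cells, 750 per well, received compound and, after 60 minutes, anti-CD3/anti-CD4 bead plus anti-CD28 stimulation. EGFP and DsRed were quantified after 18 hours.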
BRCA1 expr act – increases BRCA1 expression; 380,000 compounds, 1.1% hits; MCF7-BRCA1-FFLuc reporter, luminescence, 48 h; response scale: scaled: vehicle 0%, 10 µM genistein 100%; Potency, µM (highest dose often 46.1 µM), for the others: top-dose activation, hits mostly activators; also: potency is read from the fitted curve at half-maximal effect; nearly all actives have a fitted effect of over 80% in size
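Using MCF7 cells harboring a BRCA1 firefly luciferase reporter, plated 2 h before compound pinning, the screen measured luminescence after 48 h incubation. Responses were normalized to DMSO and 10 microM genistein, then fitted for concentration-effect.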
TRPML1 agonist – agonists of human TRPML1 channel | Q9GZU1 | 410,000 compounds, 0.12% hits | activation, % (test concentration not listed) | TRPML1-expressing cells, Ca2+ dye fluorescence, FDSS | AID 624414; in the data active = activation above about 50%; inconclusive = mostly about 30% to 49%; also: 0% is about no effect
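Cells: TRPML1-DL, 1X Tet inducer, ~16 h at 37 degrees C/5% CO2. Dye: ABD Ca8 no-wash + quencher, 45-90 min RT. Read: 10 s baseline, compound add, 110 s agonist phase; 54-4 EC80 (4uM final), 110 s antagonist phase.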
PKM2 act – activators of human pyruvate kinase M2; P14618; purified PKM2, Kinase-Glo ATP luminescence, activation; response scale: 0% is enzyme alone, no compound; Potency, µM (series often up to 57.5 µM), for the others: at the highest dose activation, usual class: activators; 260,000 compounds, 0.34% hits; also: potency is read from the fitted curve at half-maximal effect; % is scaled to controls: 0 for no effect and ±100 for the full control effect; nearly all actives have a fitted effect of over 55% in size
Target sequence (P14618 whole entry, looked up): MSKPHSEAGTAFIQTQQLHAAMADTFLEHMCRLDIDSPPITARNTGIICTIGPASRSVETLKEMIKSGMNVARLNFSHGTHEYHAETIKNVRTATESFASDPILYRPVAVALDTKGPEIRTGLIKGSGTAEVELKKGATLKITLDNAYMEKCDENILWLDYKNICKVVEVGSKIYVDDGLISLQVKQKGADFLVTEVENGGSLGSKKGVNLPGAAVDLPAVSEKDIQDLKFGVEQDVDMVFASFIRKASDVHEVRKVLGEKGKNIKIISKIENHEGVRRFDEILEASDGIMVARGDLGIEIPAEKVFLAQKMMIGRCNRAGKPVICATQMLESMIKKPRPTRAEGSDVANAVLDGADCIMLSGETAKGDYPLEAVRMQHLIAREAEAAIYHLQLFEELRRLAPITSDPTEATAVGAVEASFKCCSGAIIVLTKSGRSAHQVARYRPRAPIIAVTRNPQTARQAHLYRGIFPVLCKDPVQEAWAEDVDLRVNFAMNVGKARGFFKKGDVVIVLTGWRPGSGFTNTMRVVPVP
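Purified hPK-M2 (>95%) run at intermediate activity with 0.1 mM ADP and 0.5 mM PEP in 50 mM imidazole pH 7.2, KCl, MgCl2; 1 h room temperature. ATP formed read by Kinase-Glo luminescence; normalized to uninhibited and no-enzyme controls.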
Numbers without * were called inactive; u = inconclusive; x = no result shown. Hits are enriched below; roughly 1.3% of the tested compounds scored in any of these assays. Unless noted, calls follow the shape of the dose curve; as a rule, active = well fitted activation curve with a large enough effect; inconclusive = small, poorly fitted or top-dose-only effect; inactive = no such curve, though single readings can be large or run the other way.

SMILES	TSG101-PTAP inh	TRPML1 inh	IL-2 act	BRCA1 expr act	TRPML1 agonist	PKM2 act
Cn1c(Cc2ccccc2)nnc1SCC(=O)N1CCN(c2ccccc2)CC1	-2.2%	-2.9	-3.3	-36.8%	-1.0	12.6µM*
CC[N+](C)(C(=O)O)/C(=C\c1ccccc1)c1ccnc2ccccc12 (stereo not given)	x	x	x	1.4%	u	x
Nc1nc(NCc2ccc(Cl)c(Cl)c2)c2[nH]cnc2n1	x	x	x	-0.3%	-0.8	x
O=S(=O)(NCCS(=O)(=O)N1CCN(c2ccccc2)CC1)c1ccc(Br)cc1	x	-2.1	x	x	1.5	x
Cc1ccc(-n2nnc(-c3cccnc3Cl)n2)cc1	-1.8%	-7.9	-0.3	3.55µM*	-0.9	-3.1%
CCCCOc1ccc2c(c1)C(=O)c1cc(O)ccc1-2	-1.7%	30.5	1.9	3.55µM*	0.9	-1.9%
O=C(NCCc1nc2ccccc2n1CCCOc1ccccc1)C1CCCCC1	x	x	x	0.0%	-0.3	x
Cc1ccc(-n2nc(-c3ccco3)cc2C(=O)O)c(C)c1	-2.8%	-4.5	2.0	1.8%	-1.2	28.2µM*
CCC(C(=O)N1CCN(c2ccccc2)CC1)n1c(C)c2cnn(-c3ccccc3)c(=O)c2c1C (stereo not given)	x	2.7	x	0.0%	-0.3	x
CN(C)/C=C1\C=C2C(=O)c3ccccc3N2C1=O	u	u	-4.9	4.4%	57.1*	4.1%
COc1ccccc1NC(=O)N(C)C[C@@H]1OCc2cnnn2CCCC(=O)N([C@H](C)CO)C[C@@H]1C	x	-13.0	-0.4	-5.4%	-0.7	x
COc1ccc(OCc2cc(C(=O)N(C)Cc3cc(C)no3)no2)c(Cl)c1	-1.5%	20.2	-0.4	3.98µM*	1.4	x
COc1cc(/C=N\Nc2nc(-c3ccc(C)cc3)c(NC(C)=O)s2)ccc1O	-4.6%	x	-0.9	-2.5%	x	17.8µM*
O=C(CSc1ccccc1C(=O)O)c1ccccc1	-0.1%	37.0	0.6	65.6%	-0.7	x
C=C(c1ccc2ccccc2n1)c1cccs1	x	x	x	x	-0.4	x
Cc1ccc(OCC(=O)Nc2cccc(C(=O)OCc3cc(=O)n4c(C)csc4n3)c2)cc1	x	-14.0	x	x	3.9	x
CC(C)c1ccc(NC(=O)CCn2c(=O)c3cccn3c3ccccc32)cc1	x	17.1	x	x	4.7	x
CCN(CC)c1cc(C)c2cc(NC(=O)/C=C/c3cc(OC)c(OC)c(OC)c3)ccc2n1	x	-1.1	x	x	0.0	x
COC(=O)C1=C(C)N(Cc2ccccc2)C(=O)N[C@H]1c1ccccc1	-3.1%	2.4	0.2	-27.1%	2.7	11.3%
c1cncc(CSc2ccc(-c3cccs3)nn2)c1	-0.9%	17.1	1.7	10µM*	-0.3	-4.0%
O=C(NCCc1ccccc1)c1cccc(NC(=O)C2CCCC2)c1	0.3%	12.8	-0.2	10µM*	-1.3	x
COc1ccc(C(=O)OCC(=O)c2ccc[nH]2)c(OC)c1	-3.4%	-2.9	-0.3	8.91µM*	-0.4	x
O=c1[nH]c(COc2ccc(Br)cc2Cl)nc2ccccc12	-2.6%	10.3	-3.6	3.98µM*	1.0	1.8%
COc1cc2c(cc1NC(=O)C(F)(F)F)-c1ccc(NC(=O)C(F)(F)F)cc1C2	-0.1%	-11.0	-3.6	22.5%	-0.6	x
C/C(=N\NC(=O)c1cc2c(s1)CCC(C)C2)c1ccc[nH]1 (stereo not given)	0.0%	10.6	1.2	5.01µM*	-0.5	x
SMILES	TSG101-PTAP inh	TRPML1 inh	IL-2 act	BRCA1 expr act	TRPML1 agonist	PKM2 act
CCCn1cnc2c(SCCc3ccccc3)nc(N)nc21	1.4%	-8.7	0.6	12.6µM*	0.0	x
CC(C)(C)n1ncc2c(=O)n(Cc3ccc(C#N)c(F)c3)cnc21	x	8.2	x	x	0.5	x
CCC(CO)Nc1ccn2nc(-c3ccccc3)cc2n1 (stereo not given)	x	x	1.1	3.55µM*	-0.5	x
O=[N+]([O-])c1ccccc1OCc1nc(-c2cccs2)no1	-1.2%	-6.0	1.7	2.82µM*	-1.0	x
COc1cccc(/C=N/NC(=O)NC23CC4CC(CC(C4)C2)C3)c1O	-0.1%	77.2	-4.0	-55.2%	-0.4	x
CN(C)S(=O)(=O)c1ccc2c(c1)N(CC(=O)Nc1cccc(C(F)(F)F)c1)C(=O)CS2	x	33.8	x	-5.7%	-1.1	x

Screens deposited in PubChem BioAssay by National Center for Advancing Translational Sciences (NCATS).
